Where a name gives a salt, the structure may show the parent alone. ± gives the standard deviation of the averaged measurements.
System: E. coli TESEC Alr+ wild-type control
Test: growth (OD600 after 10 h); higher = more growth (less inhibition)
Conditions: compound 0.1 mM; raw OD600 reference: median of DMSO wells 0.49, cell-free background 0.052
Method: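 TESEC Mtb Alr E. coli (ΔaraC ΔtolC ΔentC Δalr ΔdadX, arabinose-inducible Mtb Alr) or the Alr+ wild-type control strain, grown in defined M9-fructose medium without D-alanine in 96-well plates with Prestwick library compounds at 0.1 mM and 1% DMSO. Low Alr induction is 0.1 µM arabinose and high induction is 10 mM arabinose.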

Structure (SMILES)	growth
C[C@@H]1CC[C@H]2[C@@H](C)C(=O)O[C@@H]3O[C@@]4(C)CC[C@@H]1[C@]32OO4 [Artemisinin]	0.33 ± 0.0069
CC(N)C(O)c1ccccc1 (stereo not given) [Phenylpropanolamine hydrochloride]	0.527 ± 0.077
COc1cc2c(cc1OC)C(C)NCC2 (stereo not given)	0.453 ± 0.034
C[N+](C)(C)CCCCCCCCCC[N+](C)(C)C [Decamethonium bromide]	0.417 ± 0.017
COc1ccc(Cc2nccc3cc(OC)c(OC)cc23)cc1OC [Papaverine hydrochloride]	0.579 ± 0.04
CC(C)C[C@H](CN)CC(=O)O [Pregabalin]	0.614 ± 0.019
CC(=O)O[C@H]1C[C@@H]2CC[C@@H]3[C@H](CC[C@@]4(C)[C@H]3C[C@H]([N+]3(C)CCCCC3)[C@@H]4OC(C)=O)[C@@]2(C)C[C@@H]1[N+]1(C)CCCCC1 [Pancuronium bromide]	0.506 ± 0.021
C=C(C)[C@@H]1[C@H]2OC(=O)[C@@H]1[C@]1(O)C[C@H]3O[C@]34C(=O)O[C@H]2[C@]14C [Picrotoxinin]	0.479 ± 0.082
COc1cc2c(c(OC)c1OC)-c1ccc(OC)c(=O)cc1[C@@H](NC(C)=O)CC2 [Colchicine]	0.6712 ± 0.00062
CC(=O)OCC1=C(C(=O)O)N2C(=O)[C@@H](N)[C@H]2SC1 [Cephalosporanic acid, 7-amino]	0.649 ± 0.029
C[N+]12CCC(CC1)C(OC(=O)C(O)(c1ccccc1)c1ccccc1)C2 (stereo not given) [Clidinium bromide]	0.611 ± 0.031
CC[C@@]1(O)C(=O)OCc2c1cc1n(c2=O)Cc2cc3ccccc3nc2-1 [Camptothecine (S,+)]	0.477 ± 0.033
NCC(CC(=O)O)c1ccc(Cl)cc1 (racemic) [Baclofen (R,S)]	0.456 ± 0.038
C#C[C@]1(O)CC[C@H]2[C@@H]3CCC4=CC(=O)CCC4=C3C=C[C@@]21CC [Gestrinone]	0.287 ± 0.011
O=[N+]([O-])O[C@H]1CO[C@H]2[C@@H]1OC[C@H]2O[N+](=O)[O-] [Isosorbide dinitrate]	0.474 ± 0.092
CCC(COC(=O)c1cc(OC)c(OC)c(OC)c1)(c1ccccc1)N(C)C (stereo not given) [Trimebutine]	0.255 ± 0.018
C[C@]12C[C@H]3S[C@H]3C[C@@H]1CC[C@@H]1[C@@H]2CC[C@]2(C)[C@@H](O)CC[C@@H]12 [Epitiostanol]	0.534 ± 0.0058
CC(=O)NC1CCSC1=O (racemic) [N-Acetyl-DL-homocysteine Thiolactone]	0.406 ± 0.015
CC(C)(C)NCC(O)c1ccccc1Cl (stereo not given) [Tulobuterol]	0.507 ± 0.082
C[C@]12CC[C@H](O)C[C@H]1CC[C@@H]1[C@@H]2C[C@@H](O)[C@]2(C)[C@@H](C3=CC(=O)OC3)CC[C@]12O [Digoxigenin]	0.491 ± 0.031

Structure (SMILES)	growth
COP(=O)(OC)C(O)C(Cl)(Cl)Cl (stereo not given) [Trichlorfon]	0.505 ± 0.046
CC(=O)[C@H]1CC[C@H]2[C@@H]3CC[C@H]4C[C@H](O)CC[C@]4(C)[C@H]3C(=O)C[C@]12C [Alfaxalone]	0.3925 ± 0.0021
O=C(CCCN1CCC(n2c(=O)[nH]c3ccccc32)CC1)c1ccc(F)cc1 [Benperidol]	0.407 ± 0.02
CC[C@@H](C(N)=O)N1CCCC1=O [Levetiracetam]	0.453 ± 0.03
O=c1c2ccccc2[se]n1-c1ccccc1 [Ebselen]	0.538 ± 0.076
C[N+]1([O-])[C@@H]2C[C@@H](OC(=O)[C@H](CO)c3ccccc3)C[C@H]1[C@@H]1O[C@@H]12 (stereo not given in full) [Scopolamin-N-oxide hydrobromide]	0.472 ± 0.045
O=C(O)CCCc1ccc(N(CCCl)CCCl)cc1 [Chlorambucil]	0.537 ± 0.095
CN(C)C(=O)Oc1ccc[n+](C)c1 [Pyridostigmine iodide]	0.436 ± 0.011
CC(C)c1cccc(C(C)C)c1O [Propofol]	0.55 ± 0.038
NCCCNCCSP(=O)(O)O [Amifostine]	0.627 ± 0.013
CC(=O)O[C@H]1CC[C@@]2(C)C(=CC[C@@H]3[C@@H]2CC[C@]2(C)C(=O)CC[C@@H]32)C1 [Dehydroisoandosterone 3-acetate]	0.253 ± 0.0042
C=CCC1(CC(C)C)C(=O)NC(=O)NC1=O [Butalbital]	0.516 ± 0.029
C[CH2][Hg][S]c1ccccc1C(=O)[O-].[Na+] [Thimerosal]	0.216 ± 0.1
CN(C)[C@@H]1C(=O)C(C(N)=O)=C(O)[C@@]2(O)C(=O)C3=C(O)c4c(O)cccc4[C@@](C)(O)[C@H]3[C@H](O)[C@@H]12 [Oxytetracycline dihydrate]	0.0551 ± 0.00064
C#C[C@]1(O)CC[C@H]2[C@@H]3CCC4=CC(=O)CC[C@]4(C)[C@H]3CC[C@@]21C [Ethisterone]	0.48 ± 0.055
CN1C[C@H](CNC(=O)OCc2ccccc2)C[C@@H]2c3cccc4c3c(cn4C)C[C@H]21 [Metergoline]	0.04927 ± 5.8e-05
Oc1ccc2c3c1O[C@H]1[C@@H](O)CC[C@@]4(O)[C@@H](C2)N(CC2CCC2)CC[C@]314 [Nalbuphine hydrochloride]	0.515 ± 0.011
C=C1CC[C@@]2(O)[C@H]3Cc4ccc(O)c5c4[C@@]2(CCN3CC2CC2)[C@H]1O5 [Nalmefene hydrochloride]	0.4625 ± 0.0046
CNC(C)(C)Cc1ccccc1 [Mephentermine hemisulfate]	0.48 ± 0.047
C[C@]12CC[C@H](O)C[C@H]1CC[C@@H]1[C@@H]2CC[C@]2(C)[C@@H](C3=CC(=O)OC3)CC[C@]12O [Digitoxigenin]	0.439 ± 0.016

Reference: the supplement of paper PMC9262897, “Low-cost anti-mycobacterial drug discovery using engineered E. coli” (Nature Communications, 2022)
